High-throughput results deposited in PubChem BioAssay by several laboratories.
NR2F2 inh = NR2F2 (human) inhibition, primary screen; inhibition, % at 8.6 µM; HEK293T NGFI-A luciferase reporter, luminescence; P24468; 370,000 tested, 0.7% active; AID 686940;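 active = inhibition above a per-plate cutoff, mean inhibition of test wells between control levels plus 3 SD, cut at about 38% in these data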;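 note: cells cotransfected with COUP-TFII expression vector driving the NGFI-A reporter; 0% = median of COUP-TF2 test wells and 100% = reporter-only cells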
NR5A2 inv ag = NR5A2 inverse agonism in reporter assay. O00482. 360,000 tested, 0.13% active. inhibition, % at 3.6 µM. HEK293T StAR-luciferase reporter, LRH-1 transfected, 24 h;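 active = inhibition above the mean inhibition of all tested compounds plus 3 SD, cut at about 73% in these data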;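 note: 0% = DMSO wells and 100% = reporter-only cells lacking LRH-1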
Target sequence (O00482 whole entry, looked up): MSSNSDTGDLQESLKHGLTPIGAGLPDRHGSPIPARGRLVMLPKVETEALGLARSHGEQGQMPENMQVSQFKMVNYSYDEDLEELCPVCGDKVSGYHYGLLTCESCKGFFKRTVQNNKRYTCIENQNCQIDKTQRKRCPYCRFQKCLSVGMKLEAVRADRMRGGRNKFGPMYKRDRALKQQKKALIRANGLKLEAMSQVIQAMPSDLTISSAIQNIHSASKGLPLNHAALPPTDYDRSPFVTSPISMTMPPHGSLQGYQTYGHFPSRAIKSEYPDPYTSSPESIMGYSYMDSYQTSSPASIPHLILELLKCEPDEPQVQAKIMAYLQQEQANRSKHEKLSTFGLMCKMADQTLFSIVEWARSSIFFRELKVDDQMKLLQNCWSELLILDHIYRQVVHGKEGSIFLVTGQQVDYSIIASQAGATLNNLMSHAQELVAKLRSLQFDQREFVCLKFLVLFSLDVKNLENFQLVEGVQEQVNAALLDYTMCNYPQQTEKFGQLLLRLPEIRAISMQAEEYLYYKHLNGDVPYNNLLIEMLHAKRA
NCOA2 inhibitor = inhibits human steroid receptor coactivator 2 | Q15596 | HEK293 GAL4-SRC2 luciferase reporter, luminescence | inhibition, % at 9 µM | 370,000 tested, 0.17% active;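 active = inhibition above the mean inhibition of all tested compounds plus 3 SD, set per campaign, cut at about 52% in these data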;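 note: 0% = DMSO treated cells and 100% = cells given Gossypol at 36 µM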
NCOA1 inh = inhibitors of human steroid receptor coactivator 1 (SRC1); 360,000 tested, 0.12% active; AID 588354; HEK293 GAL4-SRC1 luciferase reporter, luminescence; inhibition, % at 3.6 µM; Q15788;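 active = inhibition above the campaign mean plus 3 SD, with each screening campaign given its own cutoff, cut at about 60% in these data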;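 note: 0% = DMSO treated cells and 100% = gossypol at 36 µM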
Gli-Sufu antag = blocks Gli-Sufu signaling in a luciferase reporter; Sufu-KO-LIGHT fibroblasts, Gli luciferase reporter luminescence; inhibition, % at 5 µM; 340,000 tested, 0.74% active;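 active = inhibition above about 55%, limit read from the data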;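 note: 0% = DMSO-treated cells and 100% = wells with medium but no cells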
SRC3 inh = human NCOA3 inhibition; Q9Y6Q9; HEK293 GAL4-SRC3 luciferase reporter, luminescence; inhibition, % at 3.6 µM; 360,000 tested, 0.17% active; AID 588352;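 active = inhibition above a per-campaign cutoff, the mean of all compounds plus 3 SD, cut at about 60% in these data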;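 note: 0% = DMSO-treated cells and 100% = gossypol-treated cells at 36 µM; higher means less SRC3-driven luciferase light from the GAL4 reporter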
Gli antag conf = Gli-SUFU antagonism confirmation, single concentration. 2,500 tested, 40% active. inhibition, % at 5 µM. Sufu-KO-LIGHT cells, Gli luciferase reporter, luminescence. shares compounds with Gli-Sufu antag;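 active = mean inhibition at 5 µM reaching about 45%, limit read from the data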;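 note: plate controls were DMSO-treated cells for no effect and wells lacking cells for full effect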
Gli cytotox = counter-screen for Gli-SUFU antagonists: cytotoxicity; Sufu-KO-LIGHT cells cytotoxicity, ATP luminescence; 2,500 tested, 32% active; shares compounds with Gli-Sufu antag; cytotoxicity, % at 5 µM; AID 651994;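 active = mean cytotoxicity at 5 µM above about 25%, limit read from the data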;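 note: cells exposed to compound overnight for roughly 16 to 18 hours; plate controls were DMSO wells with cells for no effect and medium without cells for full effect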
Wnt3a cs = counter-screen for Gli-SUFU antagonists: Wnt3a reporter inhibition; shares compounds with Gli-Sufu antag; Wnt-LIGHT cells, Wnt3a-driven luciferase reporter, luminescence; inhibition, % at 6.25 µM; 2,500 tested, 20% active; AID 651995;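 active = mean inhibition above about 25%, limit read from the data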
Active calls of the source: *; · = not tested or not shown. Compounds with a hit are over-represented: about 1.3% of the library has one in this group of screens.

SMILES | NR2F2 inh | NR5A2 inv ag | NCOA2 inhibitor | NCOA1 inh | Gli-Sufu antag | SRC3 inh | Gli antag conf | Gli cytotox | Wnt3a cs
COc1ccc(S(=O)(=O)N2CCN(Cc3cccc(OC)c3)CC2)cc1 | 8 | 0 | 4 | 8 | 62* | 6 | 23 | -3 | 8
COc1ccccc1/C=C/C(=O)OCC(=O)N1CCCCC1 | -13 | -15 | -29 | -25 | -4 | -14 | · | · | ·
C[C@H]1[C@@H](OC(=O)NCc2ccccc2Cl)CC[C@@]23CCCN2C(=O)CCC[C@@H]13 | 2 | · | · | · | · | · | · | · | ·
O=C1COc2ccccc2C(c2nnnn2Cc2ccccc2)N1Cc1cccs1 (stereo not drawn) | 3 | · | -22 | · | · | · | · | · | ·
O=C(NCCc1ccc(Cl)cc1)c1ccc2c(c1)ncn2C1CCCCC1 | -16 | · | 10 | · | · | · | · | · | ·
NS(=O)(=O)c1ccc(CCNCc2ccccc2OCc2ccc(Cl)cc2)cc1 | 5 | 1 | -4 | -2 | 50 | -7 | 15 | 9 | -61
CC(C)CN1CCC(CN2C(=S)NC[C@@H]2Cc2ccccc2)CC1 | -14 | · | -14 | · | · | · | · | · | ·
C=CCOc1nc2c(c(=O)n(C)c(=O)n2C)n1Cc1ccc(Cl)cc1 | 5 | -19 | -11 | -22 | 72* | 18 | 61* | 27* | 23
COc1cc2c(c(OC)c1OC)[C@@]1(c3ccccc3)CCCCC[C@H]1[C@@H]2NC(=O)C(F)(F)F | 19 | · | 2 | · | · | · | · | · | ·
COC(=O)c1ccc(OCC(O)CN2CCc3cc(OC)c(OC)cc3C2c2ccccc2)cc1 (stereo not drawn) | 3 | 9 | 1 | -8 | 58* | 9 | 27 | 19 | -59
O=C(CCCn1nnnc1CN1CCOCC1)N1CCC(c2ccc(F)cc2)C1 (stereo not drawn) | 12 | -18 | -13 | 1 | 97* | -7 | 21 | 10 | -27
Cc1ccc2ccc3ccc(C)nc3c2n1 | 21 | 89* | 4 | 53 | 53 | 56 | 47* | 13 | -17
C/C(=N\NC(=O)C1COc2ccccc2O1)c1ccccn1 (stereo not drawn) | 22 | 22 | -20 | 3 | 89* | 35 | 73* | 44* | 53*
Cc1cc(C)nc(CCNC(=O)CC2C(=O)NCCN2Cc2ccccc2)n1 (stereo not drawn) | -17 | 9 | 8 | -26 | 52 | -8 | 21 | -4 | 2
Cc1cc(C)cc(C(=O)N(NC(=O)Nc2ccc(Cl)cc2)C(C)(C)C)c1 | 14 | -11 | -6 | 6 | 60* | 5 | 22 | 10 | -3
Cc1cccc(-n2ncc3c2CCCC3NC(=O)C2=CC(=O)CC(C)(C)O2)c1C (stereo not drawn) | 24 | 17 | -4 | -18 | 58* | 14 | 21 | 31* | 9
O=C(c1ccc(S(=O)(=O)N2CCCCCC2)cc1)N1CCN(Cc2ccccc2)CC1 | 15 | 15 | 13 | -2 | 4 | -2 | · | · | ·
COc1ncc(-c2ccc(N3C(c4ccsc4)=Cc4ccccc4C3CC(C)=O)cc2)cn1 (stereo not drawn) | -8 | -13 | -23 | · | · | · | · | · | ·
CCOCCOC(=O)c1[nH]c2c(c1C)C(=O)CC(c1ccccc1)C2 (stereo not drawn) | -64 | 26 | 7 | 11 | 52 | 19 | 53* | 60* | -40
Cc1[nH]nc2c1C(c1cccc(C(F)(F)F)c1)N(Cc1ccccc1)C2=O (stereo not drawn) | -4 | · | 8 | · | · | · | · | · | ·
Cc1[nH]c(C)c(S(=O)(=O)Nc2cccc(Cl)c2C)c1C(=O)N1CCCC1 | 4 | 2 | 6 | -4 | -2 | 5 | · | · | ·
Cc1cc(C[n+]2cc(Br)ccc2N)c2ncccc2c1 | -12 | 31 | 24 | 24 | 52 | 25 | 53* | 34* | -3
CC(=O)c1ccc(S(=O)(=O)Nc2ccc(-n3c(C)nc4ccccc4c3=O)cc2)cc1 | -12 | 7 | -19 | 7 | 7 | -3 | · | · | ·
CN1C(=O)c2cc(NC(=O)Nc3ccc(F)c(F)c3)ccc2OC[C@H]2O[C@@H](CC(=O)O)CC[C@H]21 | 0 | · | -24 | · | · | · | · | · | ·
CC1CC(C)CN(C(=O)C2CCN(c3cncnc3)CC2)C1 (stereo not drawn) | 5 | · | -8 | · | · | · | · | · | ·
SMILES | NR2F2 inh | NR5A2 inv ag | NCOA2 inhibitor | NCOA1 inh | Gli-Sufu antag | SRC3 inh | Gli antag conf | Gli cytotox | Wnt3a cs
CCOC(=O)c1sc(Nc2ccccc2Cl)nc1C | -27 | -114 | -54 | -74 | -51 | -32 | · | · | ·
O=C(c1ccc(Cl)cc1)c1cc([N+](=O)[O-])ccc1N1CCOCC1 | -28 | 15 | 16 | 1 | 53 | 1 | 51* | 47* | -41
CCOC(=O)[C@]12CCCC=C1N(Cc1ccc(OC)cc1)C(=O)[C@@H]2CC(=O)NCc1cccc(C(F)(F)F)c1 | 21 | · | -1 | · | · | · | · | · | ·
CCN(CC)C(=O)CC[C@H]1CC[C@]2(CCCN(Cc3ccncc3)C2)O1 | 0 | · | 10 | · | · | · | · | · | ·
CC(=O)NNc1ncnc2c1cnn2-c1ccccc1 | -7 | -21 | -15 | 1 | 57* | 11 | 20 | 31* | -10
CCCC(=O)Nc1sc(C)c(C)c1C#N | -11 | 9 | -35 | 4 | 20 | 13 | · | · | ·
CCCCS(=O)(=O)N1CCCc2nc(C)c(C)cc21 | -3 | · | 16 | · | · | · | · | · | ·
COC(=O)C1=C(C)N(Cc2cccc(C(F)(F)F)c2)C(=NCc2cc(OC)c(OC)c(OC)c2)NC1c1ccccc1C(F)(F)F (stereo not drawn) | 0 | · | -56 | · | · | · | · | · | ·
COc1ccc(NC(=O)C2(C)Cc3c(-c4ccccc4)ccnc3O2)cn1 (stereo not drawn) | 10 | -26 | -29 | -7 | · | 8 | · | · | ·
Cc1ccc(C(=O)N2CCN(c3ncc(C(F)(F)F)cc3Cl)CC2)s1 | -11 | -11 | 8 | 10 | 58* | -12 | 18 | -1 | -41
O=C(C=Cc1ccc(O)c(O)c1)NCC(=O)NC(Cc1ccccc1)C(=O)O (stereo not drawn) | 5 | · | -16 | · | · | · | · | · | ·
Cc1nnc(NCc2ccncc2)c2ccccc12 | -8 | -23 | -10 | 7 | 51 | -15 | 22 | 19 | -5
CCc1cc2c(nc1CC)CCCN2S(=O)(=O)c1ccc(C)cc1 | 24 | · | -12 | · | · | · | · | · | ·
O=C(c1ccc(F)cc1)N1CCN(C2CCCCC2)CC1 | 7 | 3 | -33 | -47 | 58* | -1 | 24 | 16 | -17
O=C(C[C@@H]1C/C=C\C[C@@H](NC(=O)OCC2c3ccccc3-c3ccccc32)C(=O)OC[C@@H](Cc2ccccc2)NC1=O)NCCO | 10 | -12 | 6 | 7 | 54 | 1 | 62* | 28* | -69
